Drawing on PubChem BioAssay (NCI), this text covers growth for 30 compounds.

The panel holds about 83,000 compounds, 20% with a hit somewhere; the sample as a whole holds those more often.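 In brief: 96-well plates, 48 h treatment, single concentration, percent growth endpoint.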 Unmarked numbers belong to inactive results. Calls of active or inactive are those of the source. The calls were made as follows: active = growth percent below 10; inactive = the rest.

Holding throughout (assay): NCI-60 one-dose screen, 48 h (100 = growth as untreated, 0 = no growth, -100 = all killed)
Holding throughout (conditions): 10 µM

For assay [1], the system named is T-47D breast.
For assay [2], the system named is BT-549 breast.
The subject of assay [3] is MDA-MB-435 melanoma.
The test system of assay [4] is SW-620 colon.
In assay [5] the test system is MCF7 breast.
Assay [6] has as its system HCT-116 colon.
Assay [7] relates to HCC-2998 colon.
The test system of assay [8] is KM12 colon.
In assay [9] the test system is MDA-MB-468 breast.

In the case of `CC1=C2C(=C[C@@](C)(CO)[C@@H]2O)/C(=N\N)[C@](C)(O)C12CC2`, the growth in assay [1] was -11.8% (active); in [2] it was -71.7% (active); in assay [3], -63.8% (active); in [4] it was -9.56% (active); in [5] it was -6.87% (active); in [6] it was 19.1%. Moreover, the growth in assay [7] is -76.6% (active); in assay [8], 7.94% (active); in assay [9], -90.8% (active).

Turning to `CN(C)c1ccc(/C=C/c2nc3ccccc3c(=O)n2CC(=O)Nc2ccc(Cl)cc2)cc1`, the growth in assay [1] was 75.1%; in [2], 26.6%; in assay [3] it was 68.8%; in [4] it was 61.9%; in [5] it was 27.9%; in assay [6], 56.8%. Also, the growth was 68% in assay [7] and 55.1% in assay [8].

As for `CC(=O)c1ccc(Nc2nc(SCCC(C)C)nc(-c3ccc(F)cc3)c2C#N)cc1`, the growth in [1] is 68.3%; in [2] it was 56.7%; in [3], 73.8%; in [4] it was 68.5%; in assay [5] it was 59.6%; in [6] it was 22%. The values for the growth in [7] and in [8] were 83.4% and 81.8%, respectively.

`COc1ccc(C2NC(=S)NC(C)=C2C(=O)OC(C)C)cc1OC` (stereo not drawn): the growth was 91.1% in [1]; 103% in [2]; 104% in [3]; 103% in [4]; 108% in [5]; 99.3% in assay [6]. Further, the growth in [7] was 114%; in assay [8] it was 103%.

Take `CC(C)C1=C[C@@]23CC[C@@H]4[C@](C)(CCC[C@]4(C)C(=O)NCc4ccccc4)[C@H]2C[C@@H]1[C@H]1C(=O)CCC(=O)[C@H]13`: the growth was 51.8% in assay [1]; 68.7% in assay [2]; 86% in [3]; 85.4% in [4]; 42.7% in [5]; 60.4% in [6]. Moreover, the growth in [7] is 90%; in assay [8], 84.6%.

In the case of `Brc1ccc(/C=N/Nc2ncnc3sc4c(c23)CCN(Cc2ccccc2)C4)cc1`, the growth in assay [1] was 91.6%; in [2], 102%; in assay [3], 73.5%; in assay [4], 35%; in assay [5], 42.8%; in [6], 33.3%. Also, the growth in assay [7] was 91.4%; in [8], 50.2%.

Take `COc1cccc(-c2ccnc(/N=C(\N)Nc3ccc(S(=O)(=O)Nc4nc(C)cc(C)n4)cc3)n2)c1`: the growth was 88.4% in [1]; 111% in assay [2]; 109% in assay [3]; 105% in assay [4]; 75.9% in [5]; 103% in assay [6]. For the same compound, the growth in assay [7] is 114%; in assay [8] it was 98%.

Turning to `C=C[C@H]1[C@H](O[C@@H]2OC(CO)[C@@H](O)[C@H](O)C2OC(=O)c2c(O)cc(O)cc2-c2cccc(O)c2)OC=C2C(=O)OCC[C@H]21` (stereo partly drawn), the growth in assay [1] was 99.3%; in [2], 94.8%; in assay [3], 102%; in assay [4] it was 105%; in assay [5] it was 93.5%; in assay [6], 94.4%. In addition, the growth in [7] was 106%; in assay [8], 103%; in assay [9], 96.5%.

Turning to `Cc1ccc(CNC(=O)Cc2ccc3c(c2)CN(C2CCC(=O)NC2=O)C3=O)cc1` (stereo not drawn), the growth in assay [1] is -4% (active); in assay [2] it was -46.4% (active); in [3] it was 13.7%; in [4], 4.15% (active); in assay [5], 15.1%; in assay [6], 65.2%. Also, the growth was -23.5% (active) in assay [7] and 1.17% (active) in [8].

Regarding `CC(=O)c1cc(C(=O)c2ccc3c(c2)NC(=O)CO3)n2ccc3ccccc3c12`, the growth in assay [1] is 75.3%; in assay [2], 78.3%; in assay [3], 80.5%; in [4], 93.1%; in [5] it was 64%; in [6], 45%. In addition, the growth is 87.8% in [7] and 51.5% in assay [8].

Turning to `N#Cc1c(NC(=O)c2ccc(C(F)(F)F)cc2C(F)(F)F)sc2c1CCC(=O)C2`, the growth in assay [1] was -22.7% (active); in assay [2] it was -65.3% (active); in [3] it was -53.6% (active); in [4] it was -43.7% (active); in assay [5], -10.6% (active); in assay [6], 0.663% (active). For the same compound, the figures for the growth in [7] and in assay [8] were -2.99% (active) and -34.2% (active), respectively.

For the compound `O=C(c1ccc(O)cc1)C1[C@H](c2ccc(Br)cc2)[C@@H](c2ccccc2)NC12C(=O)Nc1ccccc12` (stereo partly drawn), the growth in assay [1] is 38.4%; in assay [2] it was 116%; in [3], 13.4%; in [4], 26.2%; in [5] it was 8.43% (active); in [6] it was 17.3%. Also, the growth is -34.8% (active) in assay [7] and 1.31% (active) in assay [8].

For `CN(C)c1cccc2c(S(=O)(=O)Nc3cccc(-c4csc(NC(=O)CCCCCN5CCN(c6cc7c(cc6F)C(=O)N(C6CCC(=O)NC6=O)C7=O)CC5)n4)c3)cccc12` (stereo not drawn), the growth was 74.7% in assay [1]; 85.6% in assay [2]; 95.2% in assay [3]; 98.6% in assay [4]; 73.5% in [5]; 68.3% in [6]. Besides, the results for the growth in assay [7] and in assay [8] were 111% and 104%, respectively.

Regarding `O=C(CSc1nnc(-c2ccc3nc(-c4ccccc4)[nH]c3c2)o1)Nc1ccc(Cl)cc1`, the growth in [1] was 23.8%; in [2], 55%; in assay [3], 40.2%; in assay [4], 66.8%; in [5], 16.3%; in [6], 36.4%. Moreover, the growth was 22.2% in assay [7] and 33% in assay [8].

With `CN1C(=O)/C(=C/c2nccs2)SC1=S`, the growth in assay [1] is 45.9%; in assay [2] it was 90.2%; in assay [3] it was 83.9%; in assay [4], 92.5%; in assay [5], 38.2%; in [6], 85.2%. The growth in assay [7] is 113%; in [8], 90.2%.

On to `O=C(N/C(=C1/OCCN1Cc1ccccc1)[P+](c1ccccc1)(c1ccccc1)c1ccccc1)c1ccccc1`, for which the growth was 11.2% in [1]; -16.4% (active) in assay [2]; 18.5% in [3]; 12.5% in assay [4]; 1.56% (active) in assay [5]; 2.1% (active) in assay [6]. Moreover, the growth in assay [7] was -10.8% (active); in [8], -1.17% (active).

Turning to `Nc1nc(-c2ccccc2)cs1`, the growth was 16.3% in assay [1]; 31.1% in assay [2]; 67.9% in assay [3]; 70.5% in [4]; 39.7% in [5]; 50.7% in assay [6]. Besides, the growth was 74.6% in assay [7] and 43.1% in assay [8].

Regarding `O=C(Nc1cccc(-c2cn(-c3ccc4oc(=O)ccc4c3)nn2)c1)Nc1cc(C(F)(F)F)cc(C(F)(F)F)c1`, the growth was -0.405% (active) in [1]; 3.59% (active) in assay [2]; 49% in assay [3]; 56.6% in assay [4]; 17% in [5]; 29.1% in assay [6]. Further, the results for the growth in assay [7] and in [8] were 33.1% and 33.2%, respectively.

As to `CCOP(=O)(OCC)O[C@H]1CC[C@]2(C)[C@H]3CC[C@@H]4[C@@H]([C@](C)(O)CCC=C(C)C)CC[C@@]4(C)[C@]3(C)CC[C@H]2C1(C)C`, the growth in [1] is 9.26% (active); in assay [2], -14.5% (active); in [3], 29.9%; in assay [4], 14.9%; in [5], -0.325% (active); in [6], 9.92% (active). Moreover, the growth is 36% in assay [7] and 21.1% in assay [8].

With `Cc1ccc2nc(-c3ccc(-c4nnc(SCC(=O)Nc5ccc(Br)cc5)o4)cc3)[nH]c2c1`, the growth in assay [1] is 50.8%; in assay [2], 86.8%; in assay [3], 59.9%; in assay [4], 82.8%; in assay [5], 45.1%; in assay [6], 67.4%. The growth is 105% in [7] and 70.4% in [8].

For the compound `O=C1Nc2cc(-c3ccc(NC(=O)c4cccs4)cc3)ccc2/C1=C/c1ccc[nH]1`, the growth in assay [1] is 22.2%; in [2], 91.7%; in assay [3], 102%; in assay [4], 60.3%; in [5], -12.7% (active); in assay [6], 53.3%. Besides, the results for the growth in [7] and in assay [8] were 79.5% and 39.3%, respectively.

As for `O/N=C(\CSc1nnc(-c2c[nH]c3ccccc23)n1-c1ccccc1)c1ccc(Cl)cc1`, the growth in assay [1] is 3.91% (active); in assay [2], -66.7% (active); in assay [3], -99.8% (active); in assay [4] it was -37% (active); in assay [5], 3.27% (active); in [6], 0.742% (active). For the same compound, the growth in [7] is 17%; in assay [8] it was 21.4%.

`O=C(Nc1ccc(Cl)c([N+](=O)[O-])c1)Nc1ccc(Cl)c([N+](=O)[O-])c1`: the growth is 1.86% (active) in assay [1]; -11.6% (active) in assay [2]; 13.3% in [3]; 18.7% in assay [4]; -5.85% (active) in assay [5]; 9.36% (active) in [6]. For the same compound, the growth in assay [7] is 12.7%; in [8], 5.87% (active).

On to `CCOC(=O)N/C(=C1/OCCN1C)[P+](c1ccccc1)(c1ccccc1)c1ccccc1`, for which the growth in assay [1] is 65.9%; in assay [2], 75.4%; in assay [3], 51.5%; in assay [4], 89.1%; in assay [5] it was 41.7%; in [6], 75.1%. Moreover, the growth is 60.4% in [7] and 51.3% in assay [8].

In the case of `O=C(NO)c1ccc(Cn2ccc3c(NCc4ccccc4)ncnc32)cc1`, the growth in assay [1] is -16.8% (active); in assay [2] it was -22% (active); in [3], -26.5% (active); in [4] it was -64.8% (active); in assay [5], 9.85% (active); in assay [6] it was -7.75% (active). In addition, the figures for the growth in [7] and in assay [8] were -3.05% (active) and 11.9%, respectively.

As for `COc1ccc(/C(CSc2nnc(-c3c[nH]c4ccccc34)n2-c2ccccc2)=N/O)cc1`, the growth is 10.4% in assay [1]; 16.5% in [2]; -5.25% (active) in assay [3]; 39.4% in [4]; 14.5% in [5]; 28.1% in assay [6]. The growth in [7] was 42.4%; in assay [8], 21.2%.

Regarding `COc1cc(/C=C/C(=O)c2ccc(S(=O)(=O)NCCNc3nc(Nc4ccc(F)cc4)nc(N(C)C)n3)cc2)cc(OC)c1OC`, the growth is 26.2% in [1]; -9.95% (active) in [2]; -24.8% (active) in [3]; 1.12% (active) in assay [4]; -76.1% (active) in assay [5]; -69.6% (active) in [6]. Besides, the growth in assay [7] was -99% (active); in [8], -81.1% (active).

For `O=C(CNc1nc(-c2ccccc2)cs1)Nc1ccc(Cl)cc1[N+](=O)[O-]`, the growth in assay [1] is -32.6% (active); in assay [2], -46.6% (active); in [3], -5.51% (active); in [4] it was -60.6% (active); in assay [5], -59.3% (active); in assay [6] it was -22.8% (active). Besides, the growth in [7] was -93.4% (active); in assay [8], -0.339% (active).

For `CC(C)(C)Nc1nc2cc(Cl)c(Cl)cc2nc1S(C)(=O)=O`, the growth in [1] is 31.3%; in assay [2], -29.7% (active); in assay [3] it was 44.6%; in assay [4], -74.5% (active); in assay [5] it was 58.8%; in assay [6], 13.1%. In addition, the growth in [7] was 42.2%; in assay [8], 81.3%; in assay [9] it was -28.5% (active).

On to `COc1ccc(CN2[C@H](C(=O)NCCCCCCC(=O)NO)Cc3c([nH]c4ccccc34)[C@H]2C2CC2)cc1`, for which the growth is -10.3% (active) in assay [1]; 25.5% in assay [2]; -49.1% (active) in [3]; -68.1% (active) in assay [4]; 6.39% (active) in [5]; 2.09% (active) in assay [6]. The figures for the growth in assay [7] and in assay [8] were -36.7% (active) and 12.5%, respectively.
